In PubChem BioAssay (Tox21):
Results filed as inconclusive are left out. Active and inactive are the calls of the source. Unless noted, calls follow the shape of the dose curve; as a rule, active = well fitted curve in the direction sought with a large enough effect in the repeat runs; inconclusive = weak or mixed curves; inactive = no such curve, though single readings can be large; an effect the other way counts as inactive or inconclusive.

Key:
[1] = biological target: Luciferin 4-monooxygenase (Photinus pyralis) (UniProt P08659); assay: qHTS assay to identify small molecule inhibitors of firefly luciferase (AID 1224835); also: nearly all actives have a fitted effect of over 25% in size; also: potency is read from the fitted curve at half-maximal effect
Chain of Luciferin 4-monooxygenase (Photinus pyralis) (P08659 whole entry, looked up): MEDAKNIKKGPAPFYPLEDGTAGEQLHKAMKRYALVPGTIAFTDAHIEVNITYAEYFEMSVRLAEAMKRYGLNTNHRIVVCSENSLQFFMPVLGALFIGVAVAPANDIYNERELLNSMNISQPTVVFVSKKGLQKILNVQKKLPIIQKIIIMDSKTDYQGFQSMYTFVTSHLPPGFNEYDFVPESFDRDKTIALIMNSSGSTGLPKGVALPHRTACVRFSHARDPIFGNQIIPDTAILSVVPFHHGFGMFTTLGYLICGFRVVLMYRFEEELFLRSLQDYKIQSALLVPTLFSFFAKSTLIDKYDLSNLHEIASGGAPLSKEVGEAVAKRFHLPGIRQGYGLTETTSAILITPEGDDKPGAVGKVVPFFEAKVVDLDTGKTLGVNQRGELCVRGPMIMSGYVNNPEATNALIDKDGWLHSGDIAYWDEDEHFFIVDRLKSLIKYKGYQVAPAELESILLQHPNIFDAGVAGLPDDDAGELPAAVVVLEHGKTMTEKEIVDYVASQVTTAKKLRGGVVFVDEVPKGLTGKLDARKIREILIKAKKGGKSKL
How it was run: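 Biochemical qHTS: compounds run as interplate titrations against purified firefly enzyme, with D-luciferin and ATP each at its KM concentration. Light output recorded by CCD imaging.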

[2] = qHTS assay to identify small molecule agonists of the constitutive androstane receptor (CAR) signaling pathway - cell viability counter screen (AID 1224836); also: series mostly up to about 92 µM; nearly all actives have a fitted effect of over 45% in size
How it was run: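 Double-stable HepG2 hepatoma cells (hCAR plus CYP2B6-2.2kb) are treated for 23 h at 37 C with test compounds in 15-point concentration series. PK11195 at 0.75 uM final is co-added. Cell viability is quantified by CellTiter-Fluor.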

[3] = biological target: Nuclear receptor subfamily 1 group I member 3 (Homo sapiens) (UniProt Q14994); assay: qHTS assay to identify small molecule agonists of the constitutive androstane receptor (CAR) signaling pathway (AID 1224839); also: nearly all actives have a fitted effect of over 15% in size; also: potency is read from the fitted curve at half-maximal effect
Chain of Nuclear receptor subfamily 1 group I member 3 (Homo sapiens) (Q14994 whole entry, looked up): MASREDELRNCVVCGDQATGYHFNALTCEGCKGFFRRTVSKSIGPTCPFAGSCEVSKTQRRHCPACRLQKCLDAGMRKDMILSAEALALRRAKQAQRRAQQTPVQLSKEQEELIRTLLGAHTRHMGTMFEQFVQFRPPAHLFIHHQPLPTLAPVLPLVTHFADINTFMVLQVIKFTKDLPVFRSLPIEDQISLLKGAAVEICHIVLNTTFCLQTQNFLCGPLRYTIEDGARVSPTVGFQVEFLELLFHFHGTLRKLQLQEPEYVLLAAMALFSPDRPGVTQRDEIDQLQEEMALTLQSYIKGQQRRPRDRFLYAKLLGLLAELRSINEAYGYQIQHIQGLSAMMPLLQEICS
How it was run: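 Readout: firefly luciferase luminescence via ONE-Glo. System: HepG2 double-stable for hCAR and CYP2B6-2.2kb. Conditions: 15-point compound titration, PK11195 at 0.75 uM final, 24 h incubation.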

[4] = qHTS assay to identify small molecule antagonists of the estrogen related receptor signaling pathway with the pleiotropic PPARgamma coactivator (PGC) from Tox21 10K library (AID 1224841; call rule not given here; also: actives are mostly falling curves and most rising ones were filed inactive; nearly all actives have a fitted effect of over 50% in size; also: potency is read from the fitted curve at half-maximal effect)
How it was run: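 Test chemicals dissolved in DMSO were applied to pre-incubated (6 h) PGC/ERR cells at 2,000 cells/well for an 18 h, 37 C treatment; reporter luminescence was then read using One-Glo.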

[5] = qHTS assay to identify small molecule agonists of the estrogen related receptor signaling pathway with the pleiotropic PPARgamma coactivator (PGC) from Tox21 10K library (AID 1224842); also: nearly all actives have a fitted effect of over 15% in size
How it was run: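 PGC/ERR reporter cell line, 2,000 cells per well, incubated 6 h at 37 C before 23 nL compound in DMSO was added. After 18 h at 37 C, One-Glo luminescence read following 30 min at room temperature.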

[6] = biological target: Thyrotropin receptor (Homo sapiens) (UniProt P16473); assay: qHTS assay to identify small molecule agonists of the thyroid stimulating hormone receptor (TSHR) signaling pathway (AID 1224843; calls by dose curve; also: nearly all actives have a fitted effect of over 45% in size)
Chain of Thyrotropin receptor (Homo sapiens) (P16473 whole entry, looked up): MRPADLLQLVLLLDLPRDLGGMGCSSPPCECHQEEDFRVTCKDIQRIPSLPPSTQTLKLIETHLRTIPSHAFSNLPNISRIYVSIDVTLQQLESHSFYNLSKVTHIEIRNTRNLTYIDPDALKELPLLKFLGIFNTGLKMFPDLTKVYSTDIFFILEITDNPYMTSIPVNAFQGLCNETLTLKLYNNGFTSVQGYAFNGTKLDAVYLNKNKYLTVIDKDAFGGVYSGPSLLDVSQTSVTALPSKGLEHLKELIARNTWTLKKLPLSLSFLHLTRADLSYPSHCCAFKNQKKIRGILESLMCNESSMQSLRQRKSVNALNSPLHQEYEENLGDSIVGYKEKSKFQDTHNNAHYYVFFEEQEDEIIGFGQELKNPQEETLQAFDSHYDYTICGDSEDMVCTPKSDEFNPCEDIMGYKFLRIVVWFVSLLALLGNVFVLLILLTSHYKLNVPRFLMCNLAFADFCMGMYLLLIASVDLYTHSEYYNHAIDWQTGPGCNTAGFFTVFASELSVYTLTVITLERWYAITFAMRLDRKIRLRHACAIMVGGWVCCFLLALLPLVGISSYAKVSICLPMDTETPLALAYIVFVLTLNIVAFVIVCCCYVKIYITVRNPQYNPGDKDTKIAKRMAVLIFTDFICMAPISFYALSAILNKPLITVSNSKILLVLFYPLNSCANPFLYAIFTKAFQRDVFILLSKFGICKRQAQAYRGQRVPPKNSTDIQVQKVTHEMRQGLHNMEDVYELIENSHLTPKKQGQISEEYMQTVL
How it was run: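 Agonist-mode screen: TSHR HEK293 cells received test chemicals for half an hour at room temperature, then HTRF cAMP detection reagents for one hour prior to fluorescence measurement. Each chemical ran as a 15-concentration series, triplicated.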

[7] = qHTS assay to identify small molecule antagonists of the constitutive androstane receptor (CAR) signaling pathway - cell viability counter screen (AID 1224837); also: series mostly up to about 92 µM; nearly all actives have a fitted effect of over 45% in size
How it was run: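 To flag cytotoxic false antagonists, HepG2 hCAR/CYP2B6-2.2kb cells were treated 23 hr with 15-concentration compound series and 50 nM CITCO at 37 C/5% CO2; CellTiter-Fluor fluorescence was the measured end point.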

[8] = biological target: Nuclear receptor subfamily 1 group I member 3 (Homo sapiens) (UniProt Q14994); assay: qHTS assay to identify small molecule antagonists of the constitutive androstane receptor (CAR) signaling pathway (AID 1224838);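 also: HepG2 cells stably expressing hCAR with CYP2B6 luciferase reporter stimulated by CITCO; nearly all actives have a fitted effect of over 40% in size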
How it was run: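 Human hepatoma HepG2 cells expressing hCAR and a CYP2B6 promoter (2.2 kb) luciferase construct; compound titration (15 points) with 50 nM CITCO final, 24 h at 37 C/5% CO2; luminescence via ONE-Glo after 30 min at room temperature.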

[9] = qHTS assay to identify small molecule antagonists of the estrogen related receptor signaling pathway with the pleiotropic PPARgamma coactivator (PGC) from Tox21 10K library - cell viability counter screen (AID 1224840; active = well fitted cell-killing curve with a large enough effect in the repeat runs, not every such curve was filed as active; also: nearly all actives have a fitted effect of over 40% in size)
How it was run: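 Seeded PGC/ERR cells (2,000/well, 6 h, 37 C/5% CO2) get compound by pin tool; 17.5 h incubation at 37 C; CellTiter-Fluor added, 30 min, fluorescence measured.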

Measured: Potency

CCCOC(C(=O)OC1CCN(C)CC1)(c1ccccc1)c1ccccc1
inactive: [1] | [2] | [3] | [4] | [5] | [6]

COC(=O)C1=C(C)NC(COC(N)=O)=C(C(=O)OC(C)C)C1c1cccc(Cl)c1Cl (stereo not drawn)
inactive: [1] | [2] | [7] | [3] | [5] | [6]

CCCCCCCCCCCCCCCCCCOS(=O)(=O)O
inactive: [1] | [2] | [7] | [5]

CCc1c(C(=O)NN2CCCCC2)nn(-c2ccc(Cl)cc2Cl)c1-c1ccc(Br)cc1
inactive: [1] | [7] | [3] | [5] | [6]
active: [4] 4.86 µM

CCOC(=O)COC(=O)c1cc(Oc2ccc(C(F)(F)F)cc2Cl)ccc1[N+](=O)[O-]
inactive: [1] | [2] | [7] | [8] | [9]

CCCCc1nc2cccnc2n1Cc1ccc(-c2ccccc2-c2nnn[nH]2)cc1
inactive: [2] | [8] | [3] | [9]

CCCCC/C=C\C/C=C\CCCCCCCC(=O)NC(C)c1ccccc1 (stereo not drawn)
inactive: [1] | [2] | [7] | [3] | [9] | [5]

O=C1OC(CN2CCOCC2)CN1/N=C/c1ccc([N+](=O)[O-])o1 (stereo not drawn)
inactive: [1] | [2] | [7] | [9]

COc1ccc(C(=O)Nc2nc3ccccc3c(NCc3ccccc3)c2C#N)cc1
inactive: [1] | [2] | [7] | [8] | [9] | [5] | [6]
active: [3] 21.7 µM

Cn1c(=O)cc(Oc2ccc(F)cc2F)c2cnc(NCC(C)(C)O)nc21
inactive: [1] | [2] | [8] | [3] | [9] | [5]
active: [4] 34.4 µM

CC(=O)c1ccc2c(c1)N(CCCN(C)C)c1ccccc1S2
inactive: [1] | [2] | [7] | [8] | [3] | [9] | [6]

O=C(Nc1ccccc1)c1ccccc1O
active: [1] 15.9 µM | [3] 27.3 µM
inactive: [2] | [7] | [8] | [5]

CN(C)CCCN1c2ccccc2Sc2ccccc21
inactive: [1] | [2] | [7] | [8] | [3] | [9] | [4] | [5]

CCN(CC)CCOC(=O)C(Cc1cccc2ccccc12)CC1CCCO1 (stereo not drawn)
inactive: [1] | [2] | [7] | [3] | [9] | [6]
